Results filed as inconclusive are left out. The source made the active and inactive calls. Unless noted, calls come from the whole dose curve; as a rule, active = well fitted curve in the direction sought with a large enough effect in the repeat runs; inconclusive = weak or mixed curves; inactive = no such curve, though single readings can be large; an effect the other way counts as inactive or inconclusive.
How the values were obtained:
[1] = qHTS assay to identify small molecule agonists of the vitamin D receptor (VDR) signaling pathway - cell viability counter screen (AID 743224); note: nearly all actives have a fitted effect of over 50% in size
In short: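 Cells: VDR-bla, 2,000/well, settled 4 h. Treatment: compounds in DMSO, 16 h, 37C/5% CO2. Readout: CellTiter-Glo luminescence after 30 min RT.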

[2] = qHTS assay to identify small molecule agonists of the NFkB signaling pathway (AID 1159509; active = well fitted curve in the direction sought with a large enough effect in the signal ratio in the repeat runs, not every such curve was filed as active; the % refers to the signal ratio)
In short: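 Agonist activity was read as beta-lactamase-driven FRET change (460 and 530 nm emission, 405 nm excitation) following 1.5 hr substrate loading at room temperature. Beforehand, ME-180 NFkB-bla reporter cells were treated with compounds for 5 hr at 37 C.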

[3] = qHTS assay to identify small molecule agonists of the endoplasmic reticulum stress response signaling pathway (AID 1159516; active = well fitted activation curve with a large enough effect in the signal ratio in the repeat runs, not every such curve was filed as active; the % refers to the signal ratio)
In short: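 Cells are seeded at 1,500 per well and incubated overnight. Compounds in DMSO are added for 5 hr at 37 C, then beta-lactamase FRET substrate for 2 hr at room temperature, and fluorescence at 460 and 530 nm is measured.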

[4] = qHTS assay to identify small molecule agonists of the endoplasmic reticulum stress response signaling pathway - cell viability counter screen (AID 1159517; calls by dose curve;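 note: HeLa cells carrying an ER stress response element beta-lactamase reporter; nearly all actives have a fitted effect of over 50% in size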)
In short: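 Cpd-treated ESRE-bla HeLa (5 hr, 37 C) → LiveBLAzer 2 hr RT → CellTiter-Glo 30 min RT → luminescence.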

[5] = qHTS assay to identify small molecule antagonists of the retinoid-related orphan receptor gamma (ROR-gamma) signaling pathway - cell viability counter screen (AID 1159520); note: nearly all actives have a fitted effect of over 50% in size
In short: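 Tet-on ROR gamma CHO cells (1,000/well) were plated 4 hr, given compounds in DMSO for 2 hr at 37 C, then induced with 1 uM final doxycycline for 16 hr. Viability was read as ATP by CellTiter-Glo luminescence after 30 min.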

[6] = qHTS assay to identify small molecule agonists of the AP-1 signaling pathway - cell viability counter screen (AID 1159525; calls by dose curve; note: nearly all actives have a fitted effect of over 55% in size)
In short: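 Each titration point was normalised to DMSO and tetra n-octyl ammonium bromide controls. The read was Cell Titer Glo luminescence after 30 min at RT, following 5 h compound exposure of ME-180 AP-1-bla cells at 37 °C.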

[7] = qHTS assay to identify small molecule agonists of the AP-1 signaling pathway (AID 1159526; calls by dose curve)
[8] = target: Retinoic acid receptor RXR-alpha (Homo sapiens) (UniProt P19793); experiment: qHTS assay to identify small molecule agonists of the RXR signaling pathway (AID 1159527; calls by dose curve; note: nearly all actives have a fitted effect of over 35% in size)
In short: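 Fluorescence ratio readout (460 vs 530 nm) from GeneBLAzer RXR-alpha HEK 293T cells after 16 hr compound treatment; cells seeded 5 hr beforehand in low-serum, charcoal-stripped medium.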

[9] = qHTS assay to identify small molecule agonists of the RXR signaling pathway - cell viability counter screen (AID 1159529);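 note: HEK 293T cells carrying an RXR-alpha UAS beta-lactamase reporter; nearly all actives have a fitted effect of over 50% in size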
In short: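 Viability read-out for the RXR-alpha agonist qHTS: luminescent CellTiter-Glo signal after 30 min at RT. HEK 293T bla reporter cells, 2% charcoal-stripped FBS, 16 hr compound incubation; tetraoctyl ammonium bromide as cytotoxic control.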

[10] = qHTS assay to identify small molecule antagonists of the retinoid acid receptor (RAR) signaling pathway - cell viability counter screen (AID 1159551); note: nearly all actives have a fitted effect of over 35% in size
In short: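 Cells (C3RL4) are plated, incubated overnight, dosed with compound in DMSO, then given retinol at 1 uM final. After 6 h at 37 C, CellTiter-Glo is added and luminescence read following 30 min at room temperature.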

[11] = qHTS assay to identify small molecule agonists of the retinoic acid receptor (RAR) signaling pathway (AID 1159553); conditions: C3RL4 RARE luciferase reporter, agonist, 6 h; activation: at 73.3 µM (top of the series)
In short: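 Seed C3RL4 reporter cells at 1,000 per well and incubate overnight at 37 C. Add compounds in DMSO, incubate 6 hr. Add luciferase reagent, wait 30 min at room temperature, read luminescence.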

[12] = qHTS assay to identify small molecule antagonists of the estrogen related receptor (ERR) signaling pathway from Tox21 library - cell viability counter screen (AID 1224834); note: nearly all actives have a fitted effect of over 30% in size
In short: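 ERR cells, 2,000/well; 6 h settle at 37 C/5% CO2; pin-tool compound transfer in DMSO; 17.5 h at 37 C; CellTiter-Fluor, 30 min; fluorescence intensity.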

[13] = target: Luciferin 4-monooxygenase (Photinus pyralis) (UniProt P08659); experiment: qHTS assay to identify small molecule inhibitors of firefly luciferase (AID 1224835); note: nearly all actives have a fitted effect of over 25% in size; note: potency is the fitted concentration of half-maximal effect
In short: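 Quantitative HTS format; KM concentrations of both substrates. Purified P. pyralis FLuc activity quantified from luminescence images.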

[14] = qHTS assay to identify small molecule agonists of the constitutive androstane receptor (CAR) signaling pathway - cell viability counter screen (AID 1224836); note: nearly all actives have a fitted effect of over 45% in size
In short: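 Multiplexed viability check: HepG2-CYP2B6-hCAR cells, 15-point compound dosing, 0.75 uM PK11195 final, 23 h at 37 C, CellTiter-Fluor fluorescence.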

[15] = qHTS assay to identify small molecule antagonists of the vitamin D receptor (VDR) signaling pathway - cell viability counter screen (AID 743225); note: nearly all actives have a fitted effect of over 50% in size
In short: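 In this counter screen, VDR-bla HEK 293T cells receive test compound plus 3 nM final calcitriol for 16 h at 37C. Room-temperature steps of 2 h with the beta-lactamase substrate, then 30 min with CellTiter-Glo, precede the luminescence read.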

[16] = target: Nuclear receptor ROR-gamma (Homo sapiens) (UniProt P51449); experiment: qHTS assay to identify small molecule antagonists of the retinoid-related orphan receptor gamma (ROR-gamma) signaling pathway (AID 1159521)
In short: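 Screening format: cell-based luciferase reporter in CHO cells with doxycycline-inducible RORγ. Compound pre-exposure lasts 2 h, doxycycline is 1 uM final, induction runs 16 h at 37 C, and ONE-Glo luminescence is read.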

[17] = qHTS assay to identify small molecule antagonists of the retinoic acid receptor (RAR) signaling pathway (AID 1159552; note: nearly all actives have a fitted effect of over 50% in size)
In short: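 Using a RARE-driven luciferase construct in C3RL4 cells, retinol at 1 uM final provided the agonist stimulus while compounds were co-applied. After 6 hours at 37 C, luminescence was recorded to flag inhibitors of retinol signaling.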

[18] = qHTS assay to identify small molecule antagonists of the constitutive androstane receptor (CAR) signaling pathway - cell viability counter screen (AID 1224837); note: nearly all actives have a fitted effect of over 45% in size
In short: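 Viability was measured with CellTiter-Fluor in a HepG2 line carrying stably transfected hCAR and a CYP2B6-2.2kb construct. Cells were exposed for 23 hr at 37 C to 15 compound concentrations with 50 nM CITCO as agonist.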

[19] = target: Nuclear receptor subfamily 1 group I member 3 (Homo sapiens) (UniProt Q14994); experiment: qHTS assay to identify small molecule antagonists of the constitutive androstane receptor (CAR) signaling pathway (AID 1224838);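 note: HepG2 cells stably expressing hCAR with CYP2B6 luciferase reporter stimulated by CITCO; nearly all actives have a fitted effect of over 40% in size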
In short: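 Antagonist mode used CITCO at a final 50 nM to activate CAR in human hepatoma HepG2 cells carrying stable hCAR and a 2.2 kb CYP2B6 promoter-luciferase construct. Compounds were tested at 15 concentrations over 24 h, with luminescence as the end point.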

[20] = qHTS assay to identify small molecule agonists of the NFkB signaling pathway - cell viability counter screen (AID 1159515; calls by dose curve; note: nearly all actives have a fitted effect of over 55% in size)
In short: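 Cells are seeded (2,000 NFkB-bla ME-180 per well), rested overnight, and dosed with DMSO-dissolved compounds for 5 hr at 37 C. Viability is then read by CellTiter-Glo luminescence after 30 min at room temperature.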

Measured: Potency

Chain of Nuclear receptor subfamily 1 group I member 3 (Homo sapiens) (Q14994 whole entry, looked up): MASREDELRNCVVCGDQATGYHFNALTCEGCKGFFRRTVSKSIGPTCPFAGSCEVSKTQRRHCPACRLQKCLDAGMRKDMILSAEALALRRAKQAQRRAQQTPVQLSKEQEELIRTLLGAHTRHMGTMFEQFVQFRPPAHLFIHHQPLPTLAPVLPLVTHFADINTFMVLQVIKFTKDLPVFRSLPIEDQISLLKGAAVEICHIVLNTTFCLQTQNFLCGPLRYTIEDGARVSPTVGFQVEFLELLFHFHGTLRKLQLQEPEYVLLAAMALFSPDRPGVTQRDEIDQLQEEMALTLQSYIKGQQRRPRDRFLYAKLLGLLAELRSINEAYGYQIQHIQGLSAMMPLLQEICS
Chain of Luciferin 4-monooxygenase (Photinus pyralis) (P08659 whole entry, looked up): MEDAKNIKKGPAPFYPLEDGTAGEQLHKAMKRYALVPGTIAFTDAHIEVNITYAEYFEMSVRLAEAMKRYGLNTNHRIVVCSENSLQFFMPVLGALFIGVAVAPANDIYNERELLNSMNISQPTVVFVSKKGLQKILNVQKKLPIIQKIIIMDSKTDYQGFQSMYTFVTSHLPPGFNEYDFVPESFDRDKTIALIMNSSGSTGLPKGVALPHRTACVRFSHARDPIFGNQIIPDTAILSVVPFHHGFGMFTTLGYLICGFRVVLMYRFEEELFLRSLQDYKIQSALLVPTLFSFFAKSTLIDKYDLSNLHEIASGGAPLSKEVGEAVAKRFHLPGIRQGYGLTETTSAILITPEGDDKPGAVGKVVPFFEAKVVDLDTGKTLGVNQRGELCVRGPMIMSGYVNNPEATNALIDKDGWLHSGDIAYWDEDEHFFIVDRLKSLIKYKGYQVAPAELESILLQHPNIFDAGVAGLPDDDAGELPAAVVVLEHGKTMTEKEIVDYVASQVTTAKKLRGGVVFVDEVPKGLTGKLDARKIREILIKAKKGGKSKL
Chain of Retinoic acid receptor RXR-alpha (Homo sapiens) (P19793 whole entry, looked up): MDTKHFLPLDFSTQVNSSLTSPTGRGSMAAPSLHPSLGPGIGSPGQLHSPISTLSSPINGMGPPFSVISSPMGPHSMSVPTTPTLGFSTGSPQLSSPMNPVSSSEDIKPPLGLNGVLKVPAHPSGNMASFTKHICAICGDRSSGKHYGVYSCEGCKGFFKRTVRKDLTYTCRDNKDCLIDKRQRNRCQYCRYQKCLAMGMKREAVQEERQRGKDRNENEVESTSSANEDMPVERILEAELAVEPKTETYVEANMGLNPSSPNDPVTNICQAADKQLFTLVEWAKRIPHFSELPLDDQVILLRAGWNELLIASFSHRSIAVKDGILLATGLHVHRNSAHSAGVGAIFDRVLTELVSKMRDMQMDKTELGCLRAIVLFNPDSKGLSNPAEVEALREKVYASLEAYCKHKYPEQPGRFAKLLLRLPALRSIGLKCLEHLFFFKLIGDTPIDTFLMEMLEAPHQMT

NS(=O)(=O)c1ccccc1OC(F)(F)F
inactive: [1] | [2] | [3] | [4] | [5] | [6] | [7] | [8] | [9] | [10] | [11] | [12] | [13] | [14]

O=C1OC(=O)c2cc(Oc3ccc4c(c3)C(=O)OC4=O)ccc21
inactive: [1] | [15] | [2] | [3] | [4] | [5] | [16] | [6] | [7] | [8] | [9] | [10] | [17] | [11] | [12] | [14] | [18]

C=CCOc1c(Br)cc(Br)cc1Br
inactive: [1] | [15] | [3] | [4] | [5] | [16] | [6] | [7] | [8] | [9] | [10] | [17] | [11] | [12] | [13] | [19]

C[C@H](CCC(=O)O)[C@H]1CC[C@H]2[C@@H]3[C@H](O)C[C@@H]4C[C@H](O)CC[C@]4(C)[C@H]3C[C@H](O)[C@]12C
inactive: [1] | [15] | [20] | [3] | [4] | [5] | [16] | [6] | [7] | [8] | [9] | [10] | [17] | [11] | [12] | [13] | [14] | [18]

C=C(C)[C@@H]1CC[C@@H](C)C[C@@H]1O
inactive: [1] | [15] | [20] | [3] | [4] | [5] | [6] | [7] | [8] | [9] | [12] | [13] | [14] | [18]

CCCCC(=O)N(C)C
inactive: [1] | [15] | [20] | [3] | [4] | [5] | [6] | [7] | [8] | [9] | [10] | [17] | [11] | [12] | [13] | [14] | [18]

CN[C@@H]1[C@@H](O)[C@@H](O[C@@H]2[C@H](O)[C@H](O[C@H]3OC(CN)=CC[C@H]3N)[C@@H](N)C[C@H]2N)OCC1(C)O (stereo partly specified)
inactive: [1] | [15] | [20] | [3] | [4] | [5] | [16] | [6] | [7] | [8] | [9] | [10] | [11] | [12]

COc1ccc(N=Nc2cc(C)c(N=Nc3ccc(S(=O)(=O)O)cc3)cc2OC)cc1
inactive: [1] | [15] | [20] | [3] | [4] | [5] | [16] | [6] | [7] | [8] | [9] | [17] | [11] | [19]
active: [13] 44.8 µM

Cc1ncc([N+](=O)[O-])n1CC(O)CCl (stereo unspecified)
inactive: [1] | [15] | [3] | [4] | [5] | [16] | [6] | [7] | [8] | [9] | [17] | [11] | [12] | [13] | [14] | [18] | [19]

OCCCCCCCl
inactive: [1] | [15] | [20] | [3] | [4] | [5] | [6] | [7] | [8] | [9] | [10] | [17] | [11] | [13] | [14] | [18]

CC(=O)OC[C@H]1O[C@@H](OC(C)=O)[C@H](OC(C)=O)[C@@H]1OC(C)=O
inactive: [1] | [15] | [20] | [3] | [4] | [5] | [16] | [6] | [7] | [8] | [9] | [10] | [17] | [11] | [12] | [13]

CCCCC[Si](OCC)(OCC)OCC
inactive: [1] | [15] | [20] | [3] | [4] | [5] | [16] | [6] | [7] | [8] | [9] | [17] | [11] | [12] | [18]

Cc1nc2ccccc2c(=O)o1
inactive: [1] | [15] | [20] | [3] | [4] | [5] | [16] | [6] | [7] | [8] | [9] | [10] | [17] | [11] | [13] | [14] | [18] | [19]

C=COCCOCCOC=C
inactive: [1] | [15] | [20] | [3] | [4] | [5] | [16] | [6] | [7] | [8] | [9] | [10] | [17] | [11] | [13] | [14] | [19]

NC(Cc1c[nH]c2ccccc12)C(=O)O (stereo unspecified)
inactive: [1] | [15] | [20] | [3] | [4] | [5] | [16] | [6] | [7] | [8] | [9] | [10] | [11] | [12] | [13] | [14] | [18]

CC(C)CCC(=O)CCC(C)C
inactive: [1] | [15] | [3] | [4] | [5] | [6] | [7] | [8] | [9] | [10] | [17] | [11] | [12] | [13] | [14] | [18]

O=S(=O)(O)CCO
inactive: [1] | [15] | [3] | [4] | [5] | [16] | [6] | [7] | [8] | [9] | [10] | [17] | [11] | [12] | [13] | [14] | [18]

CC(C)=CC(C)(C)C
inactive: [1] | [20] | [3] | [4] | [5] | [6] | [7] | [8] | [9] | [10] | [17] | [11] | [13] | [14]

Nc1nc(=O)n([C@@H]2O[C@H](CO)[C@@H](O)[C@@H]2F)cc1I
inactive: [1] | [15] | [20] | [3] | [4] | [5] | [16] | [6] | [7] | [8] | [9] | [10] | [17] | [11] | [13] | [14] | [18]

CCS(=O)(=O)CCn1c([N+](=O)[O-])cnc1C
inactive: [1] | [20] | [3] | [4] | [5] | [16] | [6] | [7] | [8] | [9] | [17] | [11] | [13] | [14] | [18] | [19]
